From paper PMC4552634, “A New Set of Chemical Starting Points with Plasmodium falciparum Transmission-Blocking Potential for Antimalarial Drug Discovery” (PLoS ONE, 2015)
In all, about 13,000 compounds went through this assay and about 3,200 (25%) showed an effect of 50% or more. The list shows a part of the results.

Test system: P. falciparum stage V gametocytes
Set-up: BacTiter-Glo ATP luminescence viability of purified stage V gametocytes in 384-well plates, per cent inhibition versus DMSO
Conditions: 48 h, 5 µM; inhibitor

Structure (SMILES)	% Inhibition
Cc1cc2nc(-c3ccc(/C=C/C(=O)NCCCc4ccccc4)cc3)[nH]c2cc1C [TCMDC-140436]	-5.063%
O=C(Nc1ccc(Cl)cc1)c1cccc2[nH]c(C(F)(F)F)nc12 [TCMDC-141578]	11.96%
c1ccc2ncc(CNCCCCCCCCNCc3cnc4ccccc4c3)cc2c1 [TCMDC-137744]	97.27%
Cc1ccc(NC(=O)Nc2ccc(Cn3ncc(N4CCCNCC4)c(Cl)c3=O)cc2)cc1 [TCMDC-133332]	5.468%
Cc1cccc2nc(-c3ccc(-c4ccc(CN5CCN(C6CCN(C)CC6)CC5)cc4)s3)[nH]c12 [TCMDC-133866]	107%
CON=Cc1ccn(-c2ccc(O)c3c2C[C@H]2C[C@H]4[C@H](N(C)C)C(=O)C(C(N)=O)=C(O)[C@@]4(O)C(=O)C2=C3O)c1 [TCMDC-138646]	4.088%
c1cc(CNC2CCCC2)cc(-c2ccc(CNc3ccc4ncccc4c3)cc2)c1 [TCMDC-140726]	91.8%
Cc1cc(-c2ccc3c(c2)CCN(CCC2CCC(NC(=O)/C=C/c4ccc(F)cc4)CC2)CC3)on1 (centres unmarked) [TCMDC-139926]	-90.16%
O=C1c2ccccc2C(=O)N1c1ccc(S(=O)(=O)N2CCOCC2)cc1 [TCMDC-125740]	8.047%
CCCC(C)Nc1nc(C)cc(N[C@@H](CC(C)C)C(=O)NCCc2ccccc2)n1 (some centres unmarked) [TCMDC-134769]	-46.8%
CCCOC(=O)C1=C(C)NC2=C(C(=O)CC(c3ccc(OC)c(OC)c3)C2)C1c1cccc(O)c1 (centres unmarked) [TCMDC-125632]	53.3%
CCc1ccc(CN2CCC(CNC(=O)c3cc(-c4ccccc4F)cs3)C2)cc1 (centres unmarked) [TCMDC-134431]	96.16%
CC(C)c1ncc(-c2ccncc2)c(C2CCC(CNC(=O)c3ccncc3)CC2)n1 (stereo not drawn) [TCMDC-124824]	1.29%
Cc1cc2nc(-c3ccc(C(=O)NCc4cccc(F)c4)cc3)[nH]c2cc1C [TCMDC-140432]	-28.29%
N#Cc1ccc(-c2cnc3ccc(NCc4ccc(S(N)(=O)=O)cc4)nn23)cc1 [TCMDC-124515]	21.95%
CN(C)CCN(Cc1ccc(-c2ccc(CNCCc3ccccc3)cc2)nc1)C(=O)CCC1CCCC1 [TCMDC-141402]	63.7%
CN1CCN(c2ccc(CNc3ccc4ncc(-c5ccc(OC(F)(F)F)cc5)n4n3)cc2)CC1 [TCMDC-136689]	-0.7792%
Cn1cncc1C(=O)Nc1cccc(-c2csc(-c3nc4ccccc4[nH]3)c2)c1 [TCMDC-132396]	-5.264%
O=C(Nc1cccnc1)c1cc(-c2cccnc2)nc2ccc(Cl)cc12 [TCMDC-124361]	-11.56%
CCNC(=O)Nc1ccc(-c2cnc(N)c(-c3nc4ccc(OC)cc4[nH]3)c2)cc1 [TCMDC-135321]	-14.13%
N#Cc1ccc(C=Cc2nccc3c2[nH]c2ccccc23)cc1 [TCMDC-124483]	-0.1389%
COc1ccc(CNCCCCCNCc2ccc(Cl)c(Cl)c2)cc1Cl [TCMDC-140365]	23.3%
COc1ccc(CCn2c(=N)c(C(=O)NCc3ccccc3)cc3c(=O)n4ccccc4nc32)cc1 [TCMDC-124472]	34.54%

Structure (SMILES)	% Inhibition
CCN(CC)CCCC(C)Nc1ccnc2cc(C#N)ccc12 (stereo not drawn) [TCMDC-138027]	-9.256%
CN1CCC(NCc2cccc(-c3cccc(S(=O)(=O)NCc4ccccc4)c3)c2)CC1 [TCMDC-132377]	104%
CCCN(CC1CC1)c1ncc(-c2cccc(CNCCC3CCCN3C)c2)cn1 (stereo not drawn) [TCMDC-133142]	40.53%
COc1cc(Cc2c(C)nc3nc(N)nc(N)c3c2C)c(Br)c(OC)c1OC [TCMDC-137644]	1.652%
COc1ccc(CNc2ncnc3c2[nH]c2ccc(F)cc23)cc1 [TCMDC-124466]	15.1%
CC(C)(C(=O)NCCC1CCN(CCCCCNC(=O)/C=C/c2ccc(Cl)c(Cl)c2)CC1)c1ccc(Cl)cc1 [TCMDC-140002]	52.94%
Cc1cc(NC2CCN(Cc3ccccc3)CC2)nc(NCCCCc2ccccc2)n1 [TCMDC-138304]	79.92%
Cc1cc(C(=O)Nc2ccc3c(c2)CCN3C2CCN(Cc3cc(F)cc(F)c3F)C2)no1 (stereo not drawn) [TCMDC-135083]	0.2789%
NS(=O)(=O)c1ccc(CNc2ccc3ncc(-c4ccc(Cl)cc4)n3n2)cc1 [TCMDC-136686]	45.42%
O=C(Nc1cccc(Cl)c1Cl)N1CCc2cc3nccc(N4CCN5CCC[C@H]5C4)c3cc21 [TCMDC-140054]	-5.668%
CC(C)(C)c1ccc(NC(=O)c2cccc(CN3CCCN(Cc4cccc(Cl)c4)CC3)c2)cc1 [TCMDC-135982]	-61.3%
O=C(/C=C/c1ccc(Cl)c(Cl)c1)N1CCCC(CCCN2CCC(c3c[nH]c4ccccc34)CC2)C1 (centres unmarked) [TCMDC-139505]	18.14%
COc1cc(Cc2cnc(N)nc2N)c2c(c1OC)OC(C)(C)C=C2 [TCMDC-138038]	-2.785%
O=S(=O)(c1c(Cl)cc(Cl)cc1Cl)N1CCCCC(c2ccc(Cl)cc2)=N1 [TCMDC-134526]	-3.325%
CCN(C)CCCn1c(N(C)C)nc2cc(-n3cnc4cc(-c5ccc(Cl)cc5)sc4c3=O)ccc21 [TCMDC-138926]	-50.75%
CCCCNCc1ccc(-c2nc(CN(CCCn3ccnc3)C(=O)NC3CC3c3ccccc3)cs2)cc1 (centres unmarked) [TCMDC-141638]	80.86%
O=C(NCc1cccc(Br)c1)c1ccc(CNC2CCN(Cc3ccccc3)CC2)cc1 [TCMDC-140788]	24.75%
Cc1ccc(O)cc1Nc1ccnc2cc(-c3ccc(CN4CCCCC4)o3)ccc12 [TCMDC-138384]	25.1%
FC(F)(F)c1cc(CNCCCNc2nc3ccncc3[nH]2)ccc1Cl [TCMDC-140508]	-5.854%
CN(C(=O)/C=C/c1ccccc1F)C1CCN(CCCCCNC(=O)/C=C/c2ccc(Cl)c(Cl)c2)CC1 [TCMDC-139992]	46.22%
Cc1cc2nc(-c3cc(-c4cccc(NS(C)(=O)=O)c4)cnc3N)[nH]c2cc1C [TCMDC-133558]	-28.88%
CCCN(c1ccc(C(F)(F)F)cc1[N+](=O)[O-])S(=O)(=O)C(c1ccccc1)c1ccc(C(F)(F)F)cc1[N+](=O)[O-] (centres unmarked) [TCMDC-132114]	11.09%
CN(C)C(=S)N=Nc1c(O)[nH]c2ccc(OC(F)(F)F)cc12 [TCMDC-141099]	-50.91%

Structure (SMILES)	% Inhibition
CC(C)c1ccc(Cn2cc(-c3ccncc3)c3cc(OCc4ccccc4)ccc32)cc1 [TCMDC-137225]	2.514%
Nc1ncc(-c2ccsc2)c2ccc(-c3cnc[nH]3)cc12 [TCMDC-135369]	-1.546%
Cc1cc(NC(=O)NCCN2CCC(NS(=O)(=O)c3ccc(C(F)(F)F)cc3)C2)c2ccccc2n1 (centres unmarked) [TCMDC-136140]	44.51%
O=C(Nc1ccccc1)N(Cc1cccc(-c2ccc(CNCCc3ccccc3)cc2)c1)C1CCN(Cc2ccccc2)CC1 [TCMDC-140588]	106.9%
O=C(Nc1ccc(-c2ccc(-c3nc4cc(C(F)(F)F)ccc4[nH]3)s2)cc1)c1ccoc1 [TCMDC-136842]	-23.12%
COc1ccc(NC(=O)[C@H](Cc2ccccc2)Nc2cc(C)nc(NCCc3cccs3)n2)cc1 [TCMDC-134873]	39.58%
CC(Cc1ccc(OCCCCOc2ccccc2)cc1)NCCCN1CCOCC1 (centres unmarked) [TCMDC-140018]	107.6%
O=C(Nc1ccc(Oc2ccccc2)cc1)N(Cc1ccc(-c2cccc(CN3CCNCC3)c2)cc1)C1CCN(Cc2ccccc2)CC1 [TCMDC-139637]	111.2%
CN(C)c1ccc(NC(=O)Nc2ccnc3ccccc23)cc1Br [TCMDC-139316]	-21.1%
CCOC(=O)c1sc(C(C)Nc2ccccc2)nc1-c1ccccc1 (stereo not drawn) [TCMDC-135642]	18.56%
O=C(C=Cc1ccc(C(=O)Nc2ccc(C3=NCCN3)cc2)cc1)Nc1ccc(C2=NCCN2)cc1 [TCMDC-137212]	61.27%
Cc1ccc2c(O)c([N+](=O)[O-])c(=O)[nH]c2c1 [TCMDC-131383]	0.04547%
COc1cc(CNCCCCCCNCc2cc(OC)cc3ccccc23)c2ccccc2c1 [TCMDC-137823]	16.43%
Cc1ccc(O)cc1Nc1ccnc2ccc(-c3csc(CNCCN4CCOCC4)n3)cc12 [TCMDC-138419]	24.32%
Cc1[nH]c(C)c(-c2ccc(Oc3ccc(F)cc3)cc2)c(=O)c1Cl [TCMDC-134728]	77.31%
O=C(c1cc(-c2cccs2)[nH]n1)N1CCN(S(=O)(=O)c2ccc(Br)cc2)CC1 [TCMDC-124703]	15.64%
CC1CN(c2nc(NCCc3ccc(O)cc3)nc(NCc3ccccc3-c3ccc(C(F)(F)F)cc3)n2)CC(C)N1 (centres unmarked) [TCMDC-138324]	26.39%
O=C(Nc1cccc(C(F)(F)F)c1)c1ccc(S(=O)(=O)NC2CCN(CC3CCCCC3)CC2)cc1 [TCMDC-132773]	84.32%
COc1ccc2ncc(F)c(CCN3CCC(NCc4cc5c(cn4)OCCS5)CC3)c2c1 [TCMDC-134569]	54.76%
COc1ccc(CNCC2CCC(CNCCc3ccccc3)CC2)cc1Cl (stereo not drawn) [TCMDC-140364]	-22.08%
COc1ccc2nccc([C@@H](O)CN3CCC(NC(=O)/C=C/c4c[nH]c5c(C)cccc45)CC3)c2c1 [TCMDC-141000]	-6.826%
NCCCCNc1cc(-c2ccnc(Nc3cccc(Cl)c3)n2)ccn1 [TCMDC-134683]	70.36%
